Test results taken from PubChem BioAssay AID720582 (The Scripps Research Institute Molecular Screening Center, 2013).
In all, about 370,000 compounds went through this assay and about 2,300 (0.62%) were called active. Only a selection was taken, and actives are over-represented in it overall. A number with no mark means an inactive call.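 Rule for the calls: active = inhibition above a per-campaign cutoff equal to the mean of compounds falling between control-based bounds plus 3 SD (cut at about 20% in these data); inactive = the rest.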

biological target: Disintegrin and metalloproteinase domain-containing protein 10 (Homo sapiens) (UniProt O14672); assay: human ADAM10 inhibitors, primary screen, biochemical, QFRET, HTS (AID 720582); conditions: recombinant ADAM10, EDANS/DABCYL FRET peptide cleavage, 3 h; at 7 µM; stronger effect = higher value;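 note: 0% = DMSO wells while the 100% control is not disclosed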
Sequence (O14672 214-748 limits assumed): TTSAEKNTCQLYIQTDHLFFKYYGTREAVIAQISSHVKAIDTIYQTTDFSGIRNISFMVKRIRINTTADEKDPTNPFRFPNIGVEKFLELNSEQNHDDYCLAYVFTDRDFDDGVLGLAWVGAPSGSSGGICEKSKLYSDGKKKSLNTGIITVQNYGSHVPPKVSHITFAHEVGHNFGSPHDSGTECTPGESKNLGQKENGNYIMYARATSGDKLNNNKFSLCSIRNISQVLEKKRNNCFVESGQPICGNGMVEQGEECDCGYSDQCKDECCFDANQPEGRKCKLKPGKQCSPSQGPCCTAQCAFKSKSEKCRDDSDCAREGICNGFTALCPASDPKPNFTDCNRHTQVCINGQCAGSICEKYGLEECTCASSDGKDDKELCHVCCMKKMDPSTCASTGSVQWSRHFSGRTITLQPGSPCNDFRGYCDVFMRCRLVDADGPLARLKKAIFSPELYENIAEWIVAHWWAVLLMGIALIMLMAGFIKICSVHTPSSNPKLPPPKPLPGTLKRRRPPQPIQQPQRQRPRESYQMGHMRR

SMILES | inhibition
O=C(N[C@@H](Cc1c[nH]c2ccccc12)C(=O)O)OCC1c2ccccc2-c2ccccc21 | -1.67%
C[C@H](NC(=O)c1nc[nH]c1C(=O)NCC(=O)OC(C)(C)C)c1ccccc1 | 4.61%
CC(C)(C)OC(=O)N1CCC(NC(=O)c2[nH]cnc2C(=O)N[C@@H](Cc2ccccc2)C(=O)OCc2ccccc2)CC1 | 26.5% (active)
CCC(=O)c1c(CC)c2n3c1=CC[C@H]3CC(Br)C=2 (stereo partly specified) | -7.64%
COc1ccc([C@H]2CC(=O)C=C(c3ccc(CO)cc3)C2)cc1 | -0.95%
O=C(CSc1nc2ccccc2nc1N1CCCCC1)N1CCN(S(=O)(=O)c2cccc([N+](=O)[O-])c2)CC1 | -10.6%
COC(=O)N(NC(=O)C(O)(C(C)C)C(C)C)c1ccccc1 | -0.6%
C=C1C(C(C)C)N(C)C2=NC(c3ccccc3)CC(=O)N12 (stereo unspecified) | -17.1%
O=C(NNC(=O)c1cccc(S(=O)(=O)Nc2ccc(Cl)cc2)c1)c1ccc(=O)[nH]c1 | 2.04%
CC(C)N1CCCCC(NC(=O)c2ccc3ccccc3c2)C1=O (stereo unspecified) | -1.93%
COc1cc(C2CC(=O)N3CN(Cc4ccccc4)CSC3=C2C#N)ccc1OCc1ccccc1 (stereo unspecified) | 27.5% (active)
CCc1ccccc1NC(=O)CSc1nnc(-c2cccs2)o1 | -1.28%
CN1[C@H](Cc2ccccc2)COc2cccc(N3CCSCC3)c2S1(=O)=O | -1.57%
C=CC[C@@H](CC(=O)N[C@H](CO)Cc1ccccc1)C(=O)N[C@@H](COC(=O)[C@@H](CC=C)Cc1ccc(F)cc1)Cc1c[nH]c2ccccc12 | 0.04%
Cc1cccc([C@@H]2[C@@H]3C(=O)N(Cc4ccccc4)C(=O)[C@@H]3[C@]3(Cc4ccc(Cl)cc4)C(=O)N(c4cccc(Cl)c4)C(=O)N23)c1 | -4.37%
COC(=O)C1CN(Cc2ccc(F)cc2)CCS(=O)(=O)N1Cc1ccc(Cl)cc1 (stereo unspecified) | -0.23%
O=C(CSc1nnc(-c2ccccn2)n1-c1ccccc1)Nc1ccc2cn[nH]c2c1 | 1.78%
S=c1[nH]nc(CSCc2ccc(Cl)cc2Cl)n1-c1ccccc1 | 15.5%
C=CCC[C@@H](Cc1ccc(F)cc1)C(=O)O[C@H](CNC(=O)[C@H](CC=C)CC(=O)N(CCO)Cc1ccccc1)c1ccccc1 | 31.3% (active)
CC(NCc1ccco1)C(=O)N1CCCCC1 (stereo unspecified) | -0.25%
COc1ccc(OCC(=O)OCC(=O)Nc2ccc(S(=O)(=O)N3CCCCC3)cc2)cc1 | -5.59%

SMILES | inhibition
CCOC(=O)c1csc(NC(=O)Nc2cccc(OC)c2)n1 | 0.5%
Cn1c(Nc2ccccc2)cc(=O)n(C)c1=O | 7.08%
C=CCC[C@H](Cc1ccc(F)cc1)C(=O)OC[C@@H](NC(=O)[C@@H](CC=C)CC(=O)N[C@H](CO)Cc1ccccc1)C(C)(C)C | 8.16%
CN1C(=O)C(CC(=O)Nc2ccccc2)S/C1=N/c1nccs1 (stereo unspecified) | 8.04%
O=C(O)COc1ccc(/C=N/O)cc1Br | 3.83%
CCOC(=O)C1CCN(C(=O)C(C)(C)NC(=O)Nc2ccc(F)c(F)c2)CC1 | 6.44%
Clc1ccc(-n2c(SC/C=C/c3ccccc3)nnc2-c2ccco2)cc1 | 15.1%
CCCCCc1c(-c2ccc(OC)c(OC)c2)ncn1CCc1ccccc1OC | 22.3% (active)
COC(=O)C1CN(CC(C)C)CCS(=O)(=O)N1Cc1ccc(C)cc1 (stereo unspecified) | -14.6%
CC(C)CNc1cccc2c1S(=O)(=O)N(Cc1cn(Cc3ccccc3C(F)(F)F)nn1)Cc1ccccc1O2 | -26.5%
CC(C)CNC(=O)OCc1cn(Cc2ccc(F)cc2)nn1 | 2.74%
O=C1CC(c2ccc3c(c2)OCO3)N=C2N(CC3CC3)C/C(=C/c3ccccc3)N12 (stereo unspecified) | -2.63%
CC(C)(C)c1ccc(C(=O)Nc2cc(Cl)c(Br)cc2C(=O)O)cc1 | 19.8% (active)
Cc1ccc(-n2c(SCC(=O)Nc3cccc4ccccc34)nnc2-c2ccco2)cc1 | 9.63%
Cc1cc(C(=O)NNC(=S)NC(C)c2ccccc2)cs1 (stereo unspecified) | 9.44%
CC(=O)C1(C(=O)Nc2nccs2)CC(c2ccccc2C(F)(F)F)=NO1 (stereo unspecified) | -3.94%
O=C(CN(CC1CCCO1)C(=O)CNS(=O)(=O)c1ccc(Cl)cc1)NCc1ccccc1 (stereo unspecified) | 3.32%
Cc1cccc(CCNS(=O)(=O)c2ccc(S(=O)(=O)NC3CCCC3)cc2)c1 | 27.1% (active)
COC(=O)[C@H](C(C)C)N(CCCc1cn(Cc2ccccc2)nn1)S(=O)(=O)c1ccc(F)cc1Br | 2.42%
CCOC(=O)[C@@]12CN(C(=O)OC(C)(C)C)CC=C1N(Cc1ccc(OC)cc1)C(=O)[C@H]2CC(=O)NCc1ccc(OC)c(OC)c1 | 1.76%
COC(=O)[C@]12C[C@H](CC(=O)NCc3ccccc3)C(=O)N(Cc3ccccc3)C1=C[C@H](COCc1ccccc1)O[C@@H]2C | 6.96%

SMILES | inhibition
CCC(C(=O)OCC(=O)Nc1ccccc1-c1ccccc1)c1ccccc1 (stereo unspecified) | 20.3% (active)
c1csc(-c2nnc(SCc3nc4ccccc4[nH]3)o2)c1 | -40.8%
COc1cc(NS(=O)(=O)c2ccc(NC(=S)NC(=O)c3ccccc3)cc2)nc(OC)n1 | 6.57%
CC(=O)Nc1ccc(OC[C@@H](O)CN2CCC(C(O)(c3ccccc3)c3ccccc3)CC2)cc1 | 4.68%
CCOC(=O)c1csc(NC(=O)C2CCCN(S(=O)(=O)c3ccc(Cl)s3)C2)n1 (stereo unspecified) | 10%
Cc1cc(C)cc(NS(=O)(=O)c2ccc(Oc3ncc(C(F)(F)F)cc3Cl)cc2)c1 | 24% (active)
C[C@H](C(=O)N(C)c1ccccc1)[C@@H](O)c1ccc(Cl)cc1 | 2.56%
O=C(NCC1CC1)c1onc(CSc2ccccc2)c1C(=O)NCC1CC1 | 4.44%
O=C(NCCNc1ccc([N+](=O)[O-])cc1)c1cccc2c(Br)cccc12 | -54.2%
c1coc(CCNc2ncnc3ccc(-c4ccc5c(c4)OCO5)cc23)c1 | -144%
CNC(=S)N/N=C/c1ccc(OCc2ccccc2)c(Br)c1 | -17%
COC(=O)[C@]12C[C@H](CC(=O)NCCc3ccccc3OC)C(=O)N(Cc3ccco3)C1=C[C@H](C(C)C)O[C@@H]2C1CC1 | -2.42%
COc1ccc(Cl)cc1NC(=O)CN(C)C(=O)CNC(=O)C12CC3CC(CC(C3)C1)C2 | 0.24%
c1ccc2c(CCN3CCNC[C@H]3Cc3cccc4ccccc34)cccc2c1 | 79% (active)
O=C1CC[C@@H](COc2ccc3[nH]cc(-c4ccccc4)c3c2-c2ccccc2)N1 | -16.4%
Cc1ccc(/C=N/NC(=O)CSc2nc3ccccc3o2)cc1 | 22.1% (active)
Cc1ccc(OCc2nnc(SC/C=C/c3ccccc3)n2Cc2ccco2)cc1 | 21.3% (active)
CSc1nccc(NC(=O)c2ccc(C(C)(C)C)cc2)n1 | 10.6%
CCOc1ccc(Br)cc1S(=O)(=O)Nc1cccc(S(=O)(=O)N(CC)CC)c1 | 0.81%
COCc1ccc(C(=O)N2CCc3c([nH]c4ccccc34)C2c2ccccn2)s1 (stereo unspecified) | 9.76%
O=C(CSc1nnc(-c2cccc(Cl)c2)n1Cc1ccco1)Nc1ccc(OCc2ccccc2)cc1 | 7.99%

SMILES | inhibition
COc1ccc(C(N)c2csc(NC(=O)Nc3cccc(C(F)(F)F)c3)n2)cc1 (stereo unspecified) | 25.5% (active)
CNC(=O)C[C@H]1C(=O)N(c2ccc(OC)cc2)C[C@@H]1Cc1ccccc1 | -1.73%
CC1(C(=O)NCc2ccc3c(c2)OCO3)CCN1C(=O)Cc1cccc2ccccc12 (stereo unspecified) | -4.08%
CCOc1ccc(Br)cc1S(=O)(=O)Nc1ccc(C(=O)OC(C)C(=O)N(C)c2ccccc2)cc1 (stereo unspecified) | 22.5% (active)
CCOC(=O)c1ccc(NC(=O)c2nc[nH]c2C(=O)N[C@@H](CCCCNC(=O)OC(C)(C)C)C(=O)OC(C)(C)C)cc1 | -1.17%
Cc1ccc(Cn2cc(CN3[C@@H](C)COc4cc(Br)ccc4S3(=O)=O)nn2)cc1 | -3.91%
Cc1ccc(NC(=O)Nc2cc(C)nn2-c2ccccc2)cc1 | -2.62%
CC(C)(C)N1C(=O)[C@H]2[C@@H](c3ccc(Br)cc3)N3C(=O)N(c4cccc(Cl)c4)C(=O)[C@@]3(C)[C@H]2C1=O | 33.8% (active)
CCOc1ccc(Nc2oc(Cc3ccccc3)nc2C#N)cc1 | 23.6% (active)
O=C(CSC1=NCCS1)Nc1nc(-c2ccccc2)cs1 | 20.3% (active)
CC(C)C(C#CC1CC1)N(Cc1ccc2c(c1)OCO2)C(N)=NC(=O)/C=C/c1cccc(C(F)(F)F)c1 (stereo unspecified) | -4.29%
COc1cc(Cl)c(S(=O)(=O)N2CCN(Cc3ccc4c(c3)OCO4)CC2)cc1Cl | 45.9% (active)
O=S1(=O)c2c(NCc3ccco3)cccc2Oc2ccccc2CN1Cc1cn(Cc2cccc(C(F)(F)F)c2)nn1 | -9.48%
C[C@@H]1ON(C)[C@H]2C[C@H]3c4[nH]c5cccc(-c6ccc7c(c6)OCO7)c5c4CCN3C[C@@H]12 | -72.8%
COC(=O)CC1CCc2cc(C)cc(C(CC(C)C)NC(=O)[C@H](CC(C)C)NC(=O)OCc3ccccc3)c2O1 (stereo partly specified) | -2.1%
COc1cc(NC(=O)c2cc(-c3ccc(F)cc3OC(C)C)n[nH]2)cc(OC)c1OC | 9.02%
CCN(CC)c1ccc(/C=N/NC(=O)CNC(=O)c2cccs2)cc1 | -246%
C=CC[C@@H](Cc1ccc(F)cc1)C(=O)OC[C@H]1CCCN1C(=O)[C@H](CC=C)CC(=O)N(CCO)Cc1ccccc1 | -2.18%
